Most compounds without a hit are left out; they make up all but 2.7% or so of the library.
INS-1E GSIS act: GLuc luminescence reporter in INS-1E cells, primary screen for activators of glucose-dependent secretion of insulin; INS-1E GLuc reporter insulin secretion, 2-3 h; AID 743287; activation, % at 16.6 µM; 370,000 tested, 0.61% active;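 active = lowest replicate activation of at least 40%, so every replicate reaches that level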
MITF act: increases MITF-driven TRPM1 promoter luciferase signal | SK-MEL-5 TRPM1-promoter luciferase, 24 h; % of positive control, neutral wells = 0 | activation, % at 12.5 µM | 300,000 tested, 0.75% active;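 active = mean activation of at least 80% with every replicate also reaching 80%; inconclusive = mean reaches 80% but some replicate falls short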
Wnt bcat act: activates Wnt/beta-catenin signaling in a reporter cell assay | activator, plate reader | activation, % at 9.35 µM | 300,000 tested, 1.2% active | AID 743398; in the data active = activation above about 30%, passing the limit was not always enough; inconclusive = no clear call, values can overlap the other calls
HIV Env fusion: HIV envelope-mediated fusion inhibition. HeLa-JRFL Env/CEM21 cell fusion, luciferase. inhibition, % at 12.3 µM. 360,000 tested, 1.1% active. AID 651610;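 active = mean replicate inhibition score of at least 50 and every replicate individually at or above 50; inconclusive = only one of the two criteria met; inactive = mean below 50 and not all replicates reaching 50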
F508del corr: CFTR F508del correction in bronchial cells; CFBE cells, YFP halide quenching; stimulated with forskolin plus potentiator P3; % fluorescence drop versus neutral controls; activity (quench increase), % at 7.58 µM; 350,000 tested, 0.36% active; AID 720511;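 active = mean added fluorescence quench of at least 8% versus neutral control, with both replicates also reaching 8%; inconclusive = only one of the mean or replicate conditions met; inactive = mean below 8% and not both replicates reaching 8%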;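 also: cells transiently co-express mutant CFTR-F508del with the halide-sensitive YFP; corrector assay measuring rescue of mutant channel to the surface after 24 h compound exposure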
Large screens that a line does not name were inactive; [ ] = remark or other dose.

Cc1ccc(NC(=S)c2ccc(N(C)C)cc2)cc1	Wnt bcat act 45.6 (no result: F508del corr)
Cc1ccc(NC(=O)CSc2nnc(-c3cccnc3)s2)cc1	INS-1E GSIS act 42.3 (no result: F508del corr)
Cc1onc(-c2ccccc2)c1C(=O)Nc1ccc(Br)cc1Cl	HIV Env fusion 86
CC[C@@]12C(=O)N(c3ccc(C)cc3)C(=O)N1[C@H](c1ccc(Br)cc1)[C@@H]1C(=O)N(C(C)(C)C)C(=O)[C@@H]12	HIV Env fusion 86
CCCCC(=O)Nc1cc2nn(-c3ccc(OC)cc3)nc2cc1C	none (no result: HIV Env fusion)
CO[C@@H]1CN(C)C(=O)c2cc(NC(=O)c3nc4ccccc4s3)ccc2OC[C@H](C)N(Cc2cccnc2)C[C@H]1C	none (no result: MITF act, Wnt bcat act, HIV Env fusion)
CC(=O)OCCCN1c2ccccc2Nc2nnc(-c3ccccc3)cc21	MITF act 98.4 (no result: INS-1E GSIS act, Wnt bcat act, HIV Env fusion, F508del corr)
C[C@H]1CN([C@@H](C)CO)C(=O)c2cc(NC(=O)C3CCCCC3)ccc2O[C@H]1CN(C)Cc1ccncc1	none (no result: MITF act, Wnt bcat act)
O=C(Nc1nc2c(F)cccc2s1)c1ccc([N+](=O)[O-])o1	none (no result: INS-1E GSIS act, MITF act)
C[C@@H]1CN([C@@H](C)CO)C(=O)Cc2cc(NC(=O)C3CC3)ccc2O[C@H]1CN(C)Cc1ccc2c(c1)OCO2	none (no result: MITF act, Wnt bcat act)
Cc1cc(OCC(O)CNC(C)c2ccccc2)ccc1C(C)C (stereo unspecified)	INS-1E GSIS act 379, HIV Env fusion 82
O=C(COC(=O)c1ccccc1F)Nc1ccc2c(c1)OCCO2	Wnt bcat act 40.7
O=C(CSc1nc2sc3c(c2c(=O)n1-c1ccccc1)CCCC3)NCc1ccco1	HIV Env fusion 66
Cc1cc(=O)[nH]c(-c2ccccc2O)n1	none (no result: HIV Env fusion)
C[C@@H]1CN([C@H](C)CO)C(=O)c2cccc(NC(=O)Nc3ccc(F)cc3)c2O[C@H]1CN(C)C(=O)Nc1ccc2c(c1)OCO2	none (no result: MITF act, Wnt bcat act)
CC(C)NC(=O)N(C)C[C@H]1Oc2cc(C#CC3CC3)ccc2S(=O)(=O)N([C@H](C)CO)C[C@@H]1C	none (no result: MITF act, Wnt bcat act)
CS(=O)(=O)N1CCN(c2cnn(-c3ccccc3)c(=O)c2Cl)CC1	none
FC(F)(F)c1cc(CCN2CCNC[C@@H]2Cc2ccccc2)cc(C(F)(F)F)c1	INS-1E GSIS act 191
COc1cccc(C(=O)Nc2ccc3c(c2)OC[C@@H](C)N(C(C)=O)C[C@@H](C)[C@@H](OC)CN(C)C3=O)c1	none (no result: MITF act, Wnt bcat act)
COc1ccc2sc(NC(=O)NC(=O)c3c(Cl)cccc3Cl)nc2c1	none (no result: MITF act)
CCCC(=O)Nc1ccc2c(c1)OC[C@H](C)N(C(=O)c1cnccn1)C[C@H](C)[C@@H](OC)CN(C)C2=O	none (no result: MITF act, Wnt bcat act, HIV Env fusion)
COc1ccc2c3c([nH]c2c1)[C@H](CO)N(C(C)=O)CC31CN(C(C)=O)C1	none (no result: MITF act, Wnt bcat act, HIV Env fusion)
C[C@@H]1CN([C@H](C)CO)S(=O)(=O)c2ccc(/C=C/c3ccccc3)cc2O[C@H]1CN(C)Cc1cncnc1	none (no result: MITF act, Wnt bcat act)
O=C(O)c1ccccc1/C=N/NC(=S)NC1CCCCC1	INS-1E GSIS act 75.5
CC[N+]1(C)CCC(O)(c2ccc(OC)cc2)C(C(=O)c2ccc(OC)cc2)C1 (stereo unspecified)	INS-1E GSIS act 214
CC[C@@]12C(=O)N(c3ccccc3)C(=O)N1[C@H](c1ccc(OC)cc1)[C@@H]1C(=O)N(C(C)(C)C)C(=O)[C@@H]12	HIV Env fusion 73 (no result: INS-1E GSIS act)
COc1ccc(-c2nc(NC(=O)C3CCN(c4nc5ccccc5o4)CC3)sc2C)cc1	HIV Env fusion 67 (no result: INS-1E GSIS act, MITF act, F508del corr)
COC(=O)C1=C(C)N(Cc2ccc(C(F)(F)F)cc2)C(=NCc2ccccc2)NC1c1ccccc1 (stereo unspecified)	INS-1E GSIS act 949 (no result: MITF act)
COc1ccc([C@@H]2[C@@H]3C(=O)N(C(C)(C)C)C(=O)[C@@H]3[C@]3(Cc4ccccc4)C(=O)N(c4ccc(Br)cc4)C(=O)N23)cc1	none (no result: INS-1E GSIS act, Wnt bcat act, HIV Env fusion, F508del corr)
CC=Cc1ccc2n(c1=O)C[C@H]1[C@H](CO)[C@@H](C(=O)NCc3ccccc3F)N(CCC)[C@@H]21 (mixture of isomers)	none (no result: MITF act, Wnt bcat act, HIV Env fusion, F508del corr)
Cc1ccc(S(=O)(=O)Nc2cccc3c2O[C@@H](CN(C)Cc2ccccc2)[C@H](C)CN([C@H](C)CO)C3=O)cc1	none (no result: MITF act, Wnt bcat act)
Cc1cccc(NC(=S)N/N=C/c2cccc(O)c2)c1C	F508del corr 10.6
COc1ccc2cc3cc(C(=O)NCCCN4CCOCC4)oc3nc2c1	none (no result: INS-1E GSIS act, Wnt bcat act, F508del corr)
O=C(NCc1ccccc1)C1=C[C@@H](c2ccccc2)C[C@@H](OCc2ccc(CO)cc2)O1	none
COc1ccccc1OCC(=O)N/N=C/C=C/c1ccc([N+](=O)[O-])o1	Wnt bcat act 69 (no result: F508del corr)
CN(C)CCCNC(=O)c1cc2sc3ccccc3c2s1	none
CN1C(=O)c2cc(NC(=O)c3cscn3)ccc2OC[C@H]2O[C@H](CC(=O)NCC3CC3)CC[C@@H]21	none (no result: MITF act, Wnt bcat act)
CN(C)c1nc(OCCNC(=O)COc2ccc(Cl)cc2Cl)nc(N(C)C)n1	HIV Env fusion 44 (no result: INS-1E GSIS act, F508del corr)
CCCNc1ncnc2ccc(Br)cc12	none (no result: INS-1E GSIS act, MITF act, Wnt bcat act)
O=C(NC(Nc1nc2ccc([N+](=O)[O-])cc2s1)(C(F)(F)F)C(F)(F)F)c1ccccc1Cl	none (no result: Wnt bcat act, F508del corr)
Cc1ccc(S(=O)(=O)N(C)C[C@@H]2Oc3ccc(NC(=O)C4CCCCC4)cc3CC(=O)N([C@H](C)CO)C[C@@H]2C)cc1	HIV Env fusion 95.0[16.7 µM] (no result: MITF act, Wnt bcat act)
CCn1c(SCC(=O)c2ccc(Cl)cc2)nnc1C(C)C	Wnt bcat act 35.9 (no result: INS-1E GSIS act, F508del corr)
CC(C)CNC(=O)[C@@H]1c2ccccc2C(=O)N(CC23CC4CC(CC(C4)C2)C3)[C@H]1c1ccc(CO)cc1	HIV Env fusion 60.7[16.7 µM] (no result: INS-1E GSIS act, MITF act, Wnt bcat act)
COc1ccc(S(=O)(=O)N(C)C[C@H]2Oc3ccc(NC(=O)C4CCCCC4)cc3CC(=O)N([C@@H](C)CO)C[C@@H]2C)cc1	none (no result: MITF act, Wnt bcat act)
O=C(COC(=O)C12CC3CC(CC(O)(C3)C1)C2)NCCc1ccc(Cl)cc1	none
